Screens as filed in PubChem.
The list is not random: actives were taken first. Their share in the collection is about 4.6%.
Tau fibril FP – qHTS for Inhibitors of Tau Fibril Formation, Fluorescence Polarization; Potency, µM (series often up to 57.7 µM), usual class: inhibitors; Microtubule-associated protein tau (Homo sapiens), P10636; K18 P301L tau heparin fibrillization, Alexa594 FP, 6 h; 0.39% of 280,000 active; AID 1468, 2008; also: nearly all actives have a fitted effect of over 55% in size
Target sequence (P10636 561-689 P618L limits assumed): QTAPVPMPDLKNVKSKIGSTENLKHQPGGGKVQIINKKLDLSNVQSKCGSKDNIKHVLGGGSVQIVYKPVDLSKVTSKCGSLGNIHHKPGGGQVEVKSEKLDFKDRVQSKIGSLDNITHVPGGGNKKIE
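Human tau K18 […] P301L fragment, 15 uM unlabeled plus 0.24 uM Alexa 594-labeled tau (final), with compound and 20 uM heparin in 100 mM sodium acetate pH 7; 6 hr at 37 C, then Alexa 594 FP read.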
PNC assembly inh – High Content Assay for Compounds that inhibit the Assembly of the Perinucleolar Compartment. PC3M PTB-GFP, PNC prevalence imaging, 16 h; stronger effect = lower value. activity change (PNC), negative = inhibition, % at 10 µM. 3.1% of 140,000 active. AID 2417, 2010;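 active = readout at or below -70, meaning at least 70% loss of cells showing the perinucleolar compartment, a nuclear body marking cancer cells; inconclusive = readout between -30 and a set limit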
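Compounds are pinned in duplicate onto adhered PC3M cells stably expressing GFP-tagged PTB and incubated 16 h at 37 C. Cells are then fixed, nuclei stained with Hoechst, and PNC-positive cells counted.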
TexasRed fluor – Total Fluorescence Counterscreen for Inhibitors of the Interaction of Thyroid Hormone Receptor and Steroid Receptor Coregulator 2; Potency, µM (doses to about 106 µM); TRb/SRC2 Texas Red total fluorescence interference; 0.29% of 280,000 active; active = well fitted curve in either direction with a large enough effect; inconclusive = small, poorly fitted or top-dose-only effect
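Flags fluorescent or light-absorbing compounds by total fluorescence, S + 2P, at 555 nm excitation and 632 nm emission. Mixture: 20 nM Texas Red SRC2 peptide, 0.6 uM human TRb LBD, 1 uM T3, 5% DMSO; compound exposure 5 h at ambient temperature.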
Tau fluor counter – Counterscreen qHTS for Inhibitors of Tau Fibril Formation, Fluorescence Polarization | tau K18 P301L Alexa594 fluorescence, heparin fibrillization | Potency, µM (highest dose often 57.7 µM) | 0.93% of 280,000 active; also: nearly all actives have a fitted effect of over 55% in size
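Human tau K18 P301L (15 uM unlabeled, 0.24 uM Alexa 594-labeled) in 100 mM sodium acetate pH 7 with 20 uM heparin, 6 hr at 37 C. ThT 30 uM added, 1 hr ambient; Alexa 594 FP and total fluorescence read at 555/632 nm.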
TRb-SRC2 inh – qHTS for Inhibitors of the Interaction of Thyroid Hormone Receptor and Steroid Receptor Coregulator 2; Thyroid hormone receptor beta (Homo sapiens), P10828; TRbeta-SRC2 peptide binding, fluorescence polarization; receptor liganded with 1 µM T3; Potency, µM (doses to about 106 µM), actives largely listed as inhibitors; 0.065% of 280,000 active; also: nearly all actives have a fitted effect of over 50% in size
Target sequence (P10828 whole entry, looked up): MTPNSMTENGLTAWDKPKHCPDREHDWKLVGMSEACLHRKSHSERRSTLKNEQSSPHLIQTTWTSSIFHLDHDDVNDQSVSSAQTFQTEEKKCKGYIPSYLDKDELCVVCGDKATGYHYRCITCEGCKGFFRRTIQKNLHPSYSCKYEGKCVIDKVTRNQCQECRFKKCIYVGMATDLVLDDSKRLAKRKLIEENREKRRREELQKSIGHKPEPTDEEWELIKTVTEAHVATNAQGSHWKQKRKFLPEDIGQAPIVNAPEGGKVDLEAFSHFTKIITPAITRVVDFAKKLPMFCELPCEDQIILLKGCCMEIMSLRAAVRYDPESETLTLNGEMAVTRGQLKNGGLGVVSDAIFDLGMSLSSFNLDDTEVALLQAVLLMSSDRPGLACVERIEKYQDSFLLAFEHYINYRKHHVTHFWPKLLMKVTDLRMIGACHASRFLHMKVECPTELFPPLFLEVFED
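Binding of a 20-amino-acid Texas Red SRC2 peptide (20 nM) to TRb ligand-binding domain (0.6 uM) with agonist T3 at 1 uM was followed by fluorescence polarization after a 5 hr room-temperature incubation.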
Tau ThT inhib – qHTS for Inhibitors of Tau Fibril Formation, Thioflavin T Binding; Microtubule-associated protein tau (Homo sapiens), P10636; recombinant tau K18 P301L, heparin-induced fibrillization, ThT fluorescence; Potency, µM (top dose mostly 57.4 µM), hits mostly inhibitors; 2.1% of 270,000 active; AID 1460, 2008; also: nearly all actives have a fitted effect of over 55% in size
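Using a mix of unlabeled (15 uM) and Alexa 594-labeled (0.24 uM) tau K18 P301L, heparin-triggered fibrillization over 6 hr at 37 C was scored by ThT fluorescence.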
Hits are given with their value; i = inactive; ? = inconclusive; nt = no result given; ! = not confirmed by another sample; [ ] = dose if it differs, or a comment. Unless noted, calls follow the shape of the dose curve; as a rule, active = well fitted curve in the direction sought with a large enough effect; inconclusive = small, poorly fitted or top-dose-only effect, or another doubt; inactive = no such curve, though single readings can be large; an effect the other way counts as inactive or inconclusive.

SMILES	Tau fibril FP	PNC assembly inh	TexasRed fluor	Tau fluor counter	TRb-SRC2 inh	Tau ThT inhib
O=C(c1cc(-c2ccco2)nn1-c1cccc(Cl)c1)N1CCCCC1	?	?	i	i	i	28.2µM
CCOc1ccc(N2C(=O)S/C(=C\c3cccn3C)C2=O)cc1	i	?	i	i	i	i
Cc1c(NC(=S)N2CCN(c3cccc(Cl)c3)CC2)c(=O)n(-c2ccccc2)n1C	i	nt	i	i	i	i
CCc1cc(-c2n[nH]c(C)c2-c2nc3ccccc3n2C)c(O)cc1O	i	nt	i	i	i	i
COc1ccccc1-n1c(SCC(=O)c2ccc(O)cc2O)nc2cc([N+](=O)[O-])ccc21	?	i	i	10µM[quencher]	i	i
O=[N+]([O-])c1cc(Cl)ccc1N1CCCCC1	i	nt	i	i	i	i
CCOc1cc(C2C(C#N)=C(N)SC(N)=C2C#N)ccc1OCCN1CCOCC1	?	?	i	i	i	25µM
O=C(O)C1C2CCC(C2)C1C(=O)NCc1ccco1 (stereo not given)	i	-100	i	i	i	i
CSc1nnc(C)c(/C=C/Nc2ccc(F)cc2F)n1	i	nt	i	i	i	25.1µM
CC1=CC(C)(C)Nc2ccc(OC(=O)CCN3C(=O)c4ccccc4C3=O)cc21	?	i	i	?	i	?
COc1cccc(NC(=O)Nc2cc(C)ccc2F)c1	i	i	i	i	i	i
O=C1/C(=C/c2ccc(F)cc2)CCC1C1CCCC1 (stereo not given)	i	i	i	i	i	i
COc1ccc2c(CCNC(=O)c3ccco3)c[nH]c2c1	i	-114.3	i	i	i	i
COC(=O)C1=C(C)N(Cc2ccc(C)cc2)C(=O)/C1=C\c1ccc(O)c(OC)c1	?	?	i	?	i	14.1µM
COc1ccc2c(c1OC)C(=O)OC2Nc1nc(-c2ccc(-c3ccccc3)cc2)cs1 (stereo not given)	i	-123.3	i	i	i	i
Cc1cc(=O)n2nc(N3CCCC(C(=O)NCc4ccc5c(c4)OCO5)C3)sc2n1 (stereo not given)	i	i	i	i	i	i
O=S(=O)(NCCCCCNS(=O)(=O)c1ccccc1)c1ccccc1	i	-91	i	i	i	i
COCCNC(=O)/C(C#N)=C/c1ccc(O)c([N+](=O)[O-])c1	i	nt	i	i	i	?
COc1ccc(N2CCN(c3nc(-c4cccs4)nc4ccccc34)CC2)cc1	i	nt	i	?	i	?
CCCN1C(=O)SC(CC(=O)Nc2ccc(C)cc2)C1=O (stereo not given)	i	-100	i	i	i	i
CCC(=O)N1CCN(c2ccc(NC(=S)NC(=O)COc3ccccc3)cc2)CC1	i	nt	i	i	i	?
N#Cc1ccsc1NC(=O)COC(=O)c1ccc2ccccc2c1	i	i	i	i	i	i
COc1ccc(C(C)=O)cc1COC(=O)c1ccc(S(=O)(=O)N2CCOCC2)cc1	i	i	i	i	i	i
CCCN(Cc1cccs1)C(=O)Nc1cc(OC)ccc1OC	i	nt	i	i	i	?
CN(C)c1ccc(N2CN=C3SCC(=O)N3C2)cc1	13µM	i	?	?	16µM	5µM
SMILES	Tau fibril FP	PNC assembly inh	TexasRed fluor	Tau fluor counter	TRb-SRC2 inh	Tau ThT inhib
O=C(NC(Cc1c[nH]c2ccccc12)C(=O)Nc1ccc(OC(F)(F)F)cc1)c1cccs1 (stereo not given)	?	-113	i	7.9µM[quencher]	i	i
O=C(O)CCN1C(=O)/C(=C/c2cn(-c3ccccc3)nc2-c2cccs2)SC1=S	i[2.34 µM]	nt	i	i[2.34 µM]	i	i
O=C(O)CN=C1NC2(CCCCC2)Cc2ccccc21	i	-100	i	i	i	i
COc1ccc(-c2[nH]c(-c3ccccc3)nc2SCC(=O)NC2CCCC2)cc1	?	i	i	25µM[quencher]	i	?
O=C(NC(=S)Nc1cccc(Cl)c1N1CCCCC1)c1cccs1	?	-108	i	i	i	i
O=C(NCCCN1CCOCC1)c1c(O)c2cc(Br)cc(Br)c2[nH]c1=O	i	i	i	i	i	i
CCCCn1c(O)c(/C=C/C=C/C=Nc2ccccc2)sc1=S	?	nt	i	i	i	3.16µM
CN1C(=O)/C(=C/C=C2\SCCN2C)N(C)C1=S	i	nt	i	i	i	28µM
COc1ccc(-c2nnc(SCc3ccccc3)n2N)cc1	i	-108	i	i	i	i
COc1ccccc1Nc1ncccc1C(=O)O	i	-100	i	i	i	i
CCOc1ccc(N2CC(C(=O)Nc3ccc(N4CCOCC4)cc3)CC2=O)cc1 (stereo not given)	i	i	i	i	i	?
CC/C=C\C/C=C\C/C=C\C/C=C\C/C=C\C/C=C\CCC(=O)O	?	nt	i	i	i	16µM!
O=C1CC(/C=C/c2ccc([N+](=O)[O-])cc2)=Nc2ccccc2N1	i	nt	i	?	i	3.98µM
COc1cccc(-c2nnc3n2N=C(c2cc(OC)ccc2OC)CS3)c1	i	i	i	i	i	i
O=[N+]([O-])c1ccccc1S(=O)(=O)N1CCN(Cc2cc3c(cc2O)OCO3)CC1	?	nt	i	11µM[quencher]	i	?
O=P(O)(O)CP(=O)(O)O	i	-100.0	i	i	?	i
Nc1c(NCc2ccccc2F)c(=O)[nH]c(=O)n1Cc1ccccc1	?	i	i	i	i	?
CC(Nc1oc(-c2ccco2)nc1C#N)c1ccccc1 (stereo not given)	i	i	i	i	i	i
CCOc1ccccc1NC(=O)C1CCN(S(=O)(=O)c2ccc3[nH]c(=O)ccc3c2)CC1	?	nt	i	i	i	i
Nc1ccccc1Nc1cc(-c2ccccc2)nn1-c1cccc(Cl)c1	?	i	i	11µM[quencher]	i	?
Cn1cc(CNC(=O)c2cc(-c3ccccc3)nc3ccc(Br)cc23)cn1	?	i	i	i	i	i
